# According to PubChem BioAssay (NCI):
# The panel holds about 79,000 compounds, 15% with a hit somewhere; the sample as a whole holds those more often. Unmarked numbers belong to inactive results. Calls of active or inactive are those of the source. No stated cut-off is given here; in the data, active means growth inhibition above about 70%; inactive means the rest.
# How the values were obtained:
# [1] = NCI Yeast Anticancer Drug Screen. Data for the rad50 strain (AID 155);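 further: 0% = growth of vehicle-only cultures of the same strain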; settings: S. cerevisiae rad50 strain growth inhibition, hits give high values
# Procedure, shortened: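 A DNA repair-deficient yeast mutant serves as the test organism; compound-induced growth inhibition is calculated against vehicle-treated cells.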
# [2] = NCI Yeast Anticancer Drug Screen. Data for the mec2-1 strain (AID 157); settings: S. cerevisiae mec2-1 strain, hits give high values
# Procedure, shortened: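 Readout is yeast growth inhibition, normalised to vehicle-treated controls, in the mec2-1 strain exposed to compound.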
# [3] = NCI Yeast Anticancer Drug Screen. Data for the sgs1 mgt1 strain (AID 161);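 further: 0% = growth of cultures given vehicle only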; settings: S. cerevisiae sgs1 mgt1 strain, hits give high values
# Procedure, shortened: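 Yeast cells carrying a defined DNA-repair defect were exposed to test compounds. Growth inhibition was measured relative to vehicle-treated controls.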
# [4] = NCI Yeast Anticancer Drug Screen. Data for the cln2 rad14 strain (AID 165);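 further: 0% = growth equal to vehicle treated cultures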; settings: S. cerevisiae cln2 rad14 strain, hits give high values
# Procedure, shortened: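 Relative to vehicle controls, growth inhibition of compound-treated cln2 rad14 yeast was recorded.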
# [5] = NCI Yeast Anticancer Drug Screen. Data for the bub3 strain (AID 167); settings: S. cerevisiae bub3 mutant strain, hits give high values
# Procedure, shortened: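 Inhibition values come from growth of compound-treated mutant yeast normalised to vehicle-treated controls.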
# [6] = NCI Yeast Anticancer Drug Screen. Data for the mlh1 rad18 strain (AID 175); settings: S. cerevisiae mlh1 rad18 strain growth inhibition, hits give high values
# Procedure, shortened: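 Test agents were incubated with a yeast strain of defined genotype (DNA damage repair defect). Inhibition of growth was derived by comparison with vehicle-exposed cultures.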
# [7] = at 5.0 µM (retest, dose inferred, filed as 0.5)
# [8] = at 50.0 µM (retest, dose inferred, filed as 5.0)
Compound,"growth inhibition [1, 7]","growth inhibition [1, 8]",growth inhibition ([1]; at 50.0 µM),"growth inhibition [2, 7]","growth inhibition [2, 8]",growth inhibition ([2]; at 50.0 µM),"growth inhibition [3, 7]","growth inhibition [3, 8]",growth inhibition ([3]; at 50.0 µM),"growth inhibition [4, 7]","growth inhibition [4, 8]",growth inhibition ([4]; at 50.0 µM),"growth inhibition [5, 7]","growth inhibition [5, 8]",growth inhibition ([5]; at 50.0 µM),"growth inhibition [6, 7]","growth inhibition [6, 8]",growth inhibition ([6]; at 50.0 µM)
NC(=O)/C=C/c1ccc([As]=O)cc1 (configuration not stated),1%,25%,97.8% (active),1%,22%,98.7% (active),0%,34%,99.3% (active),9%,3%,96.5% (active),4%,37%,98.7% (active),5%,39%,99% (active)
CCC[CH2][Sn]([CH2]CCC)[S]CC(N)C(=O)O (configuration not stated),63%,98% (active),98.5% (active),67%,99% (active),98.5% (active),56%,95% (active),98.1% (active),49%,98% (active),98.1% (active),80% (active),99% (active),98% (active),62%,98% (active),97.9% (active)
O=C(CBr)NC1CCCCC1,1%,93% (active),81% (active),4%,94% (active),90.6% (active),4%,93% (active),82.8% (active),2%,91% (active),60%,6%,94% (active),85.2% (active),-2%,96% (active),93% (active)
O=[N+]([O-])/C=C/c1ccc(Cl)cc1[N+](=O)[O-],97% (active),98% (active),99.2% (active),98% (active),99% (active),99.6% (active),99% (active),99% (active),99.5% (active),98% (active),97% (active),99.3% (active),99% (active),99% (active),99.4% (active),96% (active),99% (active),99.2% (active)
O=C1CN2CCCCC2CN1 (configuration not stated),-159%,-143%,-13.2%,-43%,-47%,7.9%,-59%,-56%,-2.65%,-58%,-60%,24.9%,-73%,-71%,1.8%,-137%,-114%,5.35%
CC(=O)[O-].O=[N+]([O-])c1ccc([O-])c(C=NCCN=Cc2cc([N+](=O)[O-])ccc2[O-])c1.[Mn+3],15%,96% (active),91.8% (active),-2%,98% (active),79.2% (active),10%,93% (active),91.6% (active),19%,95% (active),48.2%,1%,94% (active),88.5% (active),12%,97% (active),93.3% (active)
COc1c(Cl)[c]([Hg][O]C(C)=O)c(NCC(C)=O)c(OC)[c]1[Hg][O]C(C)=O,80% (active),94% (active),87.3% (active),99% (active),94% (active),90.5% (active),99% (active),95% (active),90.8% (active),35%,95% (active),89.4% (active),99% (active),94% (active),89.4% (active),95% (active),94% (active),86.4% (active)
[O-][n+]1ccccc1S,99% (active),99% (active),99.4% (active),100% (active),100% (active),99.7% (active),100% (active),99% (active),99.7% (active),99% (active),99% (active),99.2% (active),99% (active),99% (active),99.3% (active),99% (active),99% (active),99.5% (active)
N=C(N)c1ccc(NN=Nc2cccc3c2Oc2ccccc2O3)cc1,48%,89% (active),80% (active),20%,84% (active),78.1% (active),32%,90% (active),74.6% (active),14%,69%,71% (active),10%,80% (active),83.5% (active),17%,83% (active),70.2% (active)
O=c1ccc(N=Cc2ccc(N(CCCl)CCCl)cc2)ccc1O,94% (active),93% (active),96.2% (active),92% (active),97% (active),65.4%,97% (active),98% (active),92% (active),52%,89% (active),35.4%,95% (active),93% (active),93% (active),98% (active),98% (active),93.8% (active)
CC(C)CC(C)(c1ccc(O)cc1)c1ccc(O)cc1,81% (active),98% (active),92% (active),78% (active),99% (active),93.5% (active),99% (active),99% (active),93.8% (active),80% (active),99% (active),92.6% (active),98% (active),99% (active),92.2% (active),68%,99% (active),92.3% (active)
Sc1ccccc1.[Ag],27%,97% (active),98.5% (active),58%,99% (active),98.8% (active),49%,98% (active),99% (active),20%,97% (active),98.1% (active),56%,97% (active),97.9% (active),49%,97% (active),98.3% (active)
CC[CH2][Pb]([CH2]CC)([CH2]CC)[O]C(C)=O,54%,79% (active),91% (active),50%,75% (active),92.7% (active),100% (active),100% (active),93.8% (active),73% (active),100% (active),91.3% (active),99% (active),100% (active),90.6% (active),49%,67%,91.3% (active)
C[C@]12CCCC[C@@H]1CC[C@@H]1[C@@H]2C(=O)C[C@@]2(C)[C@H]1CC[C@]2(C)O,6%,97% (active),60.4%,0%,99% (active),99% (active),0%,99% (active),50.3%,0%,97% (active),20.6%,-4%,80% (active),53%,30%,99% (active),98% (active)
Nc1ccc(Br)cc1C(=O)c1ccccc1,12%,95% (active),99% (active),11%,97% (active),99% (active),32%,98% (active),99.2% (active),12%,95% (active),92.5% (active),6%,96% (active),94% (active),14%,95% (active),99.2% (active)
ClCCN(Cc1ccccc1)CC1COc2ccccc2O1 (configuration not stated),10%,72% (active),91.2% (active),-1%,79% (active),92.1% (active),7%,95% (active),90.5% (active),-2%,34%,82.7% (active),11%,90% (active),97.3% (active),15%,94% (active),97.3% (active)
O=C1CCCC1Cl (configuration not stated),-2%,3%,39.8%,-2%,-3%,82.6% (active),-4%,0%,12.5%,-2%,-8%,81.9% (active),4%,-4%,99.3% (active),-3%,3%,56.9%
CN=C(N)N/N=C(\C)c1ccc2sc3ccc(/C(C)=N/NC(N)=NC)cc3c2c1,49%,55%,74.7% (active),-4%,-2%,24.5%,23%,14%,13%,17%,7%,20.8%,24%,20%,-8.5%,14%,17%,30.2%
S=C1NCCN1,1%,65%,12.2%,-4%,15%,14.7%,0%,35%,-17.6%,5%,14%,38.5%,-1%,21%,-2.65%,2%,51%,4.95%
